The values that follow come from PubChem BioAssay (NCI).

Compounds without any hit were thinned out: in the full panel of roughly 79,000, 15% have a hit. Values without a mark were called inactive. Activity calls are given as the source filed them. Cut-off read from the data, not from the text of the source: active = growth inhibition above about 70%; inactive = the rest.

Test [1] is described as follows: NCI Yeast Anticancer Drug Screen. Data for the rad50 strain (AID 155).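 Note: 0% = growth of vehicle-only cultures of the same strain.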 The settings on record: S. cerevisiae rad50 strain growth inhibition, stronger effect = higher value. In outline: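 Readout: growth inhibition relative to vehicle-treated cultures. Compound exposure was carried out in a genetically defined yeast strain deficient in DNA damage repair.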
The nature of test [2]: NCI Yeast Anticancer Drug Screen. Data for the mec2-1 strain (AID 157). The conditions noted are these: S. cerevisiae mec2-1 strain, stronger effect = higher value. In outline:
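Each compound was tested on mec2-1 yeast, a strain altered in DNA damage repair or cell cycle control. Growth inhibition is reported relative to vehicle.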

Test [3] in a line: NCI Yeast Anticancer Drug Screen. Data for the sgs1 mgt1 strain (AID 161).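 Note: 0% = growth of cultures given vehicle only.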 The settings on record: S. cerevisiae sgs1 mgt1 strain, stronger effect = higher value. In outline: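 Genetically altered yeast, compound exposure, growth inhibition relative to vehicle.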
The nature of test [4]: NCI Yeast Anticancer Drug Screen. Data for the cln2 rad14 strain (AID 165).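 Note: 0% = growth equal to vehicle treated cultures.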 The settings on record: S. cerevisiae cln2 rad14 strain, stronger effect = higher value. Put shortly: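 Test compounds were added to cln2 rad14 yeast cultures; inhibition of growth was then determined by comparison with vehicle treatment.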
Test [5] is described as follows: NCI Yeast Anticancer Drug Screen. Data for the bub3 strain (AID 167). The conditions noted are these: S. cerevisiae bub3 mutant strain, stronger effect = higher value. In outline:
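Readout: yeast growth inhibition, expressed relative to vehicle-only wells. The test organism is a mutant strain from a panel with lesions in DNA repair or checkpoint genes.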

Test [6] is described as follows: NCI Yeast Anticancer Drug Screen. Data for the mlh1 rad18 strain (AID 175). The conditions noted are these: S. cerevisiae mlh1 rad18 strain growth inhibition, stronger effect = higher value. Put shortly:
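Inhibition values reflect reduced growth of mutant yeast versus vehicle-treated controls following compound exposure; the mutations affect DNA damage repair.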

[7] abbreviates: at 5.0 µM (retest, dose inferred, filed as 0.5).
The mark [8] stands for this setting: at 50.0 µM (retest, dose inferred, filed as 5.0).

Regarding `O=C(O)c1cccc(N=Nc2c(S(=O)(=O)O)ccc3c2C(=O)c2ccccc2C3=O)c1O`, the growth inhibition is 17% in test [1] (setting [7]); 38% in test [1] (setting [8]); 30.4% in test [1] (at 50.0 µM); 8% in test [2] (setting [7]); 17% in test [2] (setting [8]); 36.8% in test [2] (at 50.0 µM). For the same molecule, the growth inhibition in test [3] (setting [7]) is 8%; in test [3] (setting [8]), 38%; in test [3] (at 50.0 µM), -2.5%; in test [4] (setting [7]), -21%; in test [4] (setting [8]), 17%; in test [4] (at 50.0 µM) it was 71.1% (active). Moreover, the growth inhibition in test [5] (setting [7]) was -11%; in test [5] (setting [8]), 25%; in test [5] (at 50.0 µM), -15.2%; in test [6] (setting [7]) it was 29%; in test [6] (setting [8]), 28%; in test [6] (at 50.0 µM), 85.6% (active).
Take `[C](#[C][Sn]([c]1ccccc1)([c]1ccccc1)[c]1ccccc1)[Sn]([c]1ccccc1)([c]1ccccc1)[c]1ccccc1`: the growth inhibition in test [1] (setting [7]) was 98% (active); in test [1] (setting [8]), 95% (active); in test [1] (at 50.0 µM) it was 97.5% (active); in test [2] (setting [7]), 99% (active); in test [2] (setting [8]), 97% (active); in test [2] (at 50.0 µM), 98.3% (active). Also, the growth inhibition in test [3] (setting [7]) is 99% (active); in test [3] (setting [8]), 97% (active); in test [3] (at 50.0 µM), 96.5% (active); in test [4] (setting [7]), 98% (active); in test [4] (setting [8]), 95% (active); in test [4] (at 50.0 µM) it was 98.4% (active). For the same molecule, the growth inhibition in test [5] (setting [7]) was 98% (active); in test [5] (setting [8]), 96% (active); in test [5] (at 50.0 µM), 98.8% (active); in test [6] (setting [7]) it was 98% (active); in test [6] (setting [8]), 97% (active); in test [6] (at 50.0 µM), 96.9% (active).
For the molecule `COC(=O)CC1C(=O)OCc2c1cc1n(c2=O)Cc2c-1nc1ccccc1c2OC` (configuration not stated), the growth inhibition in test [1] (setting [7]) is 15%; in test [1] (setting [8]) it was 77% (active); in test [1] (at 50.0 µM), 94.4% (active); in test [2] (setting [7]), 4%; in test [2] (setting [8]) it was 15%; in test [2] (at 50.0 µM) it was 9.05%. In addition, the growth inhibition in test [3] (setting [7]) is -4%; in test [3] (setting [8]), -1%; in test [3] (at 50.0 µM), 10%; in test [4] (setting [7]), -12%; in test [4] (setting [8]) it was -7%; in test [4] (at 50.0 µM), 20.4%. For the same molecule, the growth inhibition in test [5] (setting [7]) was -2%; in test [5] (setting [8]), 11%; in test [5] (at 50.0 µM) it was 12.7%; in test [6] (setting [7]) it was 7%; in test [6] (setting [8]), 1%; in test [6] (at 50.0 µM), 51.2%.
Regarding `CC(C)(C)OC(=O)NCCNC(=O)CN(CC(=O)O)C1CCCCC1N(CC(=O)O)CC(=O)O` (configuration not stated), the growth inhibition in test [1] (setting [7]) was -16%; in test [1] (setting [8]), 59%; in test [1] (at 50.0 µM), 50.4%; in test [2] (setting [7]) it was -7%; in test [2] (setting [8]), 52%; in test [2] (at 50.0 µM) it was 62.3%. In addition, the growth inhibition in test [3] (setting [7]) was 1%; in test [3] (setting [8]), 46%; in test [3] (at 50.0 µM) it was 61.6%; in test [4] (setting [7]) it was -21%; in test [4] (setting [8]), 46%; in test [4] (at 50.0 µM) it was 15.9%. For the same molecule, the growth inhibition in test [5] (setting [7]) is 0%; in test [5] (setting [8]) it was 75% (active); in test [5] (at 50.0 µM), 66.2%; in test [6] (setting [7]), -10%; in test [6] (setting [8]), 66%; in test [6] (at 50.0 µM) it was 74.5% (active).
